# In publication PMC7862700, “An all-to-all approach to the identification of sequence-specific readers for epigenetic DNA modifications on cytosine”:
# Key:
# Experiment in all cases: DAPPL (digital affinity profiling via proximity ligation, sequencing); 10 mM Tris-HCl pH 7.5, 50 mM NaCl, 1 mM DTT, 4% glycerol, room temperature, 30 min; GST-TFs on glutathione beads, 16-mer random dsDNA library, 0.1% formaldehyde crosslink after washing; high values mean tight binding
# [1] = biological target: T1, FLI1 (Homo sapiens, UniProt Q01543 1-452); conditions: protein: recombinant; tags: N-terminal GST; dsDNA, one strand shown
# T1 sequence: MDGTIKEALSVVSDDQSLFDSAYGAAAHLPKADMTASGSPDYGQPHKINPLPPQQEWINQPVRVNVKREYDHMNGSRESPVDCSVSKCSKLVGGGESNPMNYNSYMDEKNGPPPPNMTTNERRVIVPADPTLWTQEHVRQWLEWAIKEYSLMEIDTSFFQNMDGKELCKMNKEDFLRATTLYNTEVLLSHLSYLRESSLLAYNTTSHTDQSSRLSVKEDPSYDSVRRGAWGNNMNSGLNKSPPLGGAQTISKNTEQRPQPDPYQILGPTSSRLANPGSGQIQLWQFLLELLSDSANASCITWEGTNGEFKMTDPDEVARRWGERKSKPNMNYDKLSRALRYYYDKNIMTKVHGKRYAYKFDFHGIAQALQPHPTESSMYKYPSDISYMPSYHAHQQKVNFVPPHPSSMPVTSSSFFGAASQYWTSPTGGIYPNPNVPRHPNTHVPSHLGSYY
# Procedure, shortened: (§1)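 Pools of DNA-barcoded human transcription factors, expressed in yeast as GST fusions on glutathione beads and combined with a tag-only sample, were incubated with 200 nmole of a 16-mer random double-stranded DNA library. Incubation took 30 min at room temperature in Tris/NaCl/DTT/glycerol buffer and was followed by washing, 0.1% formaldehyde crosslinking, proximity ligation (BsaI/T4 ligase, 1 h, 37 °C), PCR amplification and sequencing on an Illumina NextSeq500. Binding signal is the ratio of a hexamer's read frequency for a factor to its frequency for the tag-only sample.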
# [2] = biological target: T2, ELK1 (Homo sapiens, UniProt P19419 1-428); conditions: protein: recombinant; tags: N-terminal GST; dsDNA, one strand shown
# T2 sequence: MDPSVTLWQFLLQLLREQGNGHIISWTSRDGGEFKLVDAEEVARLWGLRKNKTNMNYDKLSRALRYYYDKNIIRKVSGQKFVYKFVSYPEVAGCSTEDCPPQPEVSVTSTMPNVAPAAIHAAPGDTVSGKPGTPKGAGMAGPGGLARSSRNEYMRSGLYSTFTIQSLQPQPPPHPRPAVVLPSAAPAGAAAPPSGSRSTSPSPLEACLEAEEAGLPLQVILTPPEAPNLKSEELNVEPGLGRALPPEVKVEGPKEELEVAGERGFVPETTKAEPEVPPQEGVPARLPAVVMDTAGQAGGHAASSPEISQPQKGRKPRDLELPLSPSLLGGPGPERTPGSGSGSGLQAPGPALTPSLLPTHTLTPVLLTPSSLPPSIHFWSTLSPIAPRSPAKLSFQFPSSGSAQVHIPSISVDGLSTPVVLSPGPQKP
# Procedure, shortened: as §1
# [3] = biological target: T3, GABPA (Homo sapiens, UniProt Q06546 1-454); conditions: protein: recombinant; tags: N-terminal GST; dsDNA, one strand shown
# T3 sequence: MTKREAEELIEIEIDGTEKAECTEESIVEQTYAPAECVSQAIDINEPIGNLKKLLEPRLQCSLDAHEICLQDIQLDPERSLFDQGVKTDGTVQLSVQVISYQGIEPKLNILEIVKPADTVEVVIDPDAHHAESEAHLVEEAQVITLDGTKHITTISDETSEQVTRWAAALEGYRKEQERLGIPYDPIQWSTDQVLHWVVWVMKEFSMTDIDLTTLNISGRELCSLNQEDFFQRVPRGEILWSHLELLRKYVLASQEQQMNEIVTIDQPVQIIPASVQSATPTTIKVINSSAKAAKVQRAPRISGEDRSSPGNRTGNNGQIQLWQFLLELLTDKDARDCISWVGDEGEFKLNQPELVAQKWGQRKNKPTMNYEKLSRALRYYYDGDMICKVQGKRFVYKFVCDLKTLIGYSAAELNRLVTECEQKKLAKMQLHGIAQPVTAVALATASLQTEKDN
# Procedure, shortened: as §1
# [4] = biological target: T4, ERG (Homo sapiens, UniProt P11308 1-479); conditions: protein: recombinant; tags: N-terminal GST; dsDNA, one strand shown
# T4 sequence: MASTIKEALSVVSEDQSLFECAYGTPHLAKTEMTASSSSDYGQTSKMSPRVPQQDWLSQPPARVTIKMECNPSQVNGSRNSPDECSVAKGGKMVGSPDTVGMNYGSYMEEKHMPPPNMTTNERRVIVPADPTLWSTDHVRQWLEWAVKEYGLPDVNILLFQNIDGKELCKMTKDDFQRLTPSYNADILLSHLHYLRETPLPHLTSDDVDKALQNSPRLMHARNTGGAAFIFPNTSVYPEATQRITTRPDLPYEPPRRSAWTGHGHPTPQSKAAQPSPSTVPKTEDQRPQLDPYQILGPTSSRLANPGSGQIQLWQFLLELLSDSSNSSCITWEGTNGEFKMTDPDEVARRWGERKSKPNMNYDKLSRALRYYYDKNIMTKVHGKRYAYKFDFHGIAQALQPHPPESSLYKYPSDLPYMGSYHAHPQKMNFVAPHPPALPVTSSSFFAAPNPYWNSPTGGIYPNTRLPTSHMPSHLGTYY
# Procedure, shortened: as §1
# [5] = biological target: ELF1 (Homo sapiens, UniProt P32519 1-619); conditions: protein: recombinant; tags: N-terminal GST; dsDNA, one strand shown
# Procedure, shortened: as §1
# [6] = biological target: T5, EHF (Homo sapiens, UniProt Q9NZC4 1-300); conditions: protein: recombinant; tags: N-terminal GST; dsDNA, one strand shown
# T5 sequence: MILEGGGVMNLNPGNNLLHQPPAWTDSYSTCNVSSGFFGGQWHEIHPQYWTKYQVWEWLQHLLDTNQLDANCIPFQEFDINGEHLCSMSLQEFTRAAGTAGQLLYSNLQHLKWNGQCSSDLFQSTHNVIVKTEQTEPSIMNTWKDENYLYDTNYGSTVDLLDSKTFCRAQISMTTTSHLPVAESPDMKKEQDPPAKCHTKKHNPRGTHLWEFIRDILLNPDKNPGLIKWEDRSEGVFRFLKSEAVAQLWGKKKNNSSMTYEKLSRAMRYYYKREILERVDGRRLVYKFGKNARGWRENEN
# Procedure, shortened: as §1
# [7] = biological target: SPI1 (Homo sapiens, UniProt P17947 1-270); conditions: protein: recombinant; tags: N-terminal GST; dsDNA, one strand shown
# Procedure, shortened: as §1
# [8] = biological target: SPIB (Homo sapiens, UniProt Q01892 1-262); conditions: protein: recombinant; tags: N-terminal GST; dsDNA, one strand shown
# Procedure, shortened: as §1
# [9] = biological target: T6, ELK3 (Homo sapiens, UniProt P41970 1-407); conditions: protein: recombinant; tags: N-terminal GST; dsDNA, one strand shown
# T6 sequence: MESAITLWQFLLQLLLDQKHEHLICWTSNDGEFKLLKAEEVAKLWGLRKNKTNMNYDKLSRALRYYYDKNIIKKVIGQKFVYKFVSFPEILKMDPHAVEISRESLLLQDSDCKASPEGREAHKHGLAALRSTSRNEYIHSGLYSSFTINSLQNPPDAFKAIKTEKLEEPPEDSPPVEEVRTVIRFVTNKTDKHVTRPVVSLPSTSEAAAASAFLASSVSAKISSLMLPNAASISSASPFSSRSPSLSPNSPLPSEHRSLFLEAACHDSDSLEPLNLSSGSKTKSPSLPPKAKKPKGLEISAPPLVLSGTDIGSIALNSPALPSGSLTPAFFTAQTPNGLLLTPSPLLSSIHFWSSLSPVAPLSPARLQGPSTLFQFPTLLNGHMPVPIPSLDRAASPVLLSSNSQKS
# Procedure, shortened: as §1
# [10] = biological target: T7, FEV (Homo sapiens, UniProt Q99581 1-238); conditions: protein: recombinant; tags: N-terminal GST; dsDNA, one strand shown
# T7 sequence: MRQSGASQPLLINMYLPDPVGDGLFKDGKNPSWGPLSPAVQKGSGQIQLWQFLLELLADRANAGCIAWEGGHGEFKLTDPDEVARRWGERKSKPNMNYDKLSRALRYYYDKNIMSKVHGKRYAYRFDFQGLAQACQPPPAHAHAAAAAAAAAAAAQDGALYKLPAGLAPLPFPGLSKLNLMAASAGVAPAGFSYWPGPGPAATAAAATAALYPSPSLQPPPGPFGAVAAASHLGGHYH
# Procedure, shortened: as §1
# [11] = biological target: ETV5 (Homo sapiens, UniProt P41161 1-510); conditions: protein: recombinant; tags: N-terminal GST; dsDNA, one strand shown
# Procedure, shortened: as §1
# [12] = biological target: HSF1 (Homo sapiens, UniProt Q00613 1-529); conditions: protein: recombinant; tags: N-terminal GST; chain copies: 3; dsDNA, one strand shown
# Procedure, shortened: as §1
# [13] = biological target: T8, SPIC (Homo sapiens, UniProt Q8N5J4 1-248); conditions: protein: recombinant; tags: N-terminal GST; dsDNA, one strand shown
# T8 sequence: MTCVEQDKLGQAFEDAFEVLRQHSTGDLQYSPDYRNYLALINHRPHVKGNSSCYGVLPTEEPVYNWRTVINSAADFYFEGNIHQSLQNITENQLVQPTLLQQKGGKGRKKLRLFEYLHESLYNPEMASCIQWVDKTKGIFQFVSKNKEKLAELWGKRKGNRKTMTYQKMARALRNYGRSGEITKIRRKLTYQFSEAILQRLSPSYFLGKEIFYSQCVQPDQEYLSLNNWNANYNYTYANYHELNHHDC
# Procedure, shortened: as §1
# [14] = biological target: ELF4 (Homo sapiens, UniProt Q99607 1-663); conditions: protein: recombinant; tags: N-terminal GST; dsDNA, one strand shown
# Procedure, shortened: as §1
# [15] = biological target: T9, ELK4 (Homo sapiens, UniProt P28324-2 1-405); conditions: protein: recombinant; tags: N-terminal GST; dsDNA, one strand shown
# T9 sequence: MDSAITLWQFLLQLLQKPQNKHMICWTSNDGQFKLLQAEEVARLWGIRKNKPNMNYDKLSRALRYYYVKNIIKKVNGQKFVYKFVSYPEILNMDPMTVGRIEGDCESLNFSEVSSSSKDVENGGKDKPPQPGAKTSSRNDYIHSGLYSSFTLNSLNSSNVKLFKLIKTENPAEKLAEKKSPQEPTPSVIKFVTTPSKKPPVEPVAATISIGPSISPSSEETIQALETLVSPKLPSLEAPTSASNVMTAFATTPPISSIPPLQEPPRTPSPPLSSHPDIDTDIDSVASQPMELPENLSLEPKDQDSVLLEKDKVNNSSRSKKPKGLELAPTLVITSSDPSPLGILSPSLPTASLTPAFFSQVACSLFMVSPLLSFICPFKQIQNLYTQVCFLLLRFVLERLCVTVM
# Procedure, shortened: as §1
# [16] = biological target: T10, ETV2 (Homo sapiens, UniProt O00321 1-342); conditions: protein: recombinant; tags: N-terminal GST; dsDNA, one strand shown
# T10 sequence: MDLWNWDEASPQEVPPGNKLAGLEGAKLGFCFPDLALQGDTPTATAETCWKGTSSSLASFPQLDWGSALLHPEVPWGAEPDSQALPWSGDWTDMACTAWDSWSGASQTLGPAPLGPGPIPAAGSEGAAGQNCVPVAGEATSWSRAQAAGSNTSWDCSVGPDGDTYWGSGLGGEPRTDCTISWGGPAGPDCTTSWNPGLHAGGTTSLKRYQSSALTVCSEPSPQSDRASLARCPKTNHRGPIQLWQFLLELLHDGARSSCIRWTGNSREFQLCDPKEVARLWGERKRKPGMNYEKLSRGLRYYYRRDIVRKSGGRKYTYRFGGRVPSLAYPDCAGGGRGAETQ
# Procedure, shortened: as §1
# [17] = biological target: T11, ELF3 (Homo sapiens, UniProt P78545 1-371); conditions: protein: recombinant; tags: N-terminal GST; dsDNA, one strand shown
# T11 sequence: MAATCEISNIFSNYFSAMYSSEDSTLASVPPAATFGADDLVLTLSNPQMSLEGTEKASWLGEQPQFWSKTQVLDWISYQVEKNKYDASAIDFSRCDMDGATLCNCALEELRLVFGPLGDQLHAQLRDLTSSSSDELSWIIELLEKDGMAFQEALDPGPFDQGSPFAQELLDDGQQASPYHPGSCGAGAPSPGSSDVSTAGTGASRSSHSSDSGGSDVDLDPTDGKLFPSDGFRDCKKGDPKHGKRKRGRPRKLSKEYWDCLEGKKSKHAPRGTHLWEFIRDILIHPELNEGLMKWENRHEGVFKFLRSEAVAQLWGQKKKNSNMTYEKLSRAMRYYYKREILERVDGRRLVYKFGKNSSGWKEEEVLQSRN
# Procedure, shortened: as §1
# [18] = biological target: CRX (Homo sapiens, UniProt O43186 1-299); conditions: protein: recombinant; tags: N-terminal GST; dsDNA, one strand shown
# Procedure, shortened: as §1
# [19] = biological target: ETV1 (Homo sapiens, UniProt P50549 1-477); conditions: protein: recombinant; tags: N-terminal GST; dsDNA, one strand shown
# Procedure, shortened: as §1
# Chain of CRX (O43186 whole entry): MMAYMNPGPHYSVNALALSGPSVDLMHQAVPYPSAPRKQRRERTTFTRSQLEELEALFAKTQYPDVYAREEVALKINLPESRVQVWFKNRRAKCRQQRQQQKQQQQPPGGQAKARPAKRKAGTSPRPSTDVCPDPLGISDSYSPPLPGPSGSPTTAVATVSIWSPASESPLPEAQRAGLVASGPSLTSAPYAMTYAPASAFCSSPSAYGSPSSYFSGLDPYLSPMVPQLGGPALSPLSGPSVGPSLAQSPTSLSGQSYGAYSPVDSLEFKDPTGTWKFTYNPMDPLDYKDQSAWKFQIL
# Chain of ETV5 (P41161 whole entry): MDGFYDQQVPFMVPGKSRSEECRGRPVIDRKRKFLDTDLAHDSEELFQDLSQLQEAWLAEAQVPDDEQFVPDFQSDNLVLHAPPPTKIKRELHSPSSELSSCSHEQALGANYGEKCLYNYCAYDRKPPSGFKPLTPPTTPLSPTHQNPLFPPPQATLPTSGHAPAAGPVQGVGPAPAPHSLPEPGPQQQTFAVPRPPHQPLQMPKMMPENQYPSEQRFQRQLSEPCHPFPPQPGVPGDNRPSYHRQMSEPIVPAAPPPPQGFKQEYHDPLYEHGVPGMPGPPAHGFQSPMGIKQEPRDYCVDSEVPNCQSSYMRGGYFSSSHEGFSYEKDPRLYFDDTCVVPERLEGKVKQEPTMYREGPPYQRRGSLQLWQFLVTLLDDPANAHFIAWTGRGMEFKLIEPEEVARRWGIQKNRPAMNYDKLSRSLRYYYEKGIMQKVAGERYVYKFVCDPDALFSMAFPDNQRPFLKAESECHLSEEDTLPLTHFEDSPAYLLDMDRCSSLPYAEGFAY
# Chain of HSF1 (Q00613 whole entry): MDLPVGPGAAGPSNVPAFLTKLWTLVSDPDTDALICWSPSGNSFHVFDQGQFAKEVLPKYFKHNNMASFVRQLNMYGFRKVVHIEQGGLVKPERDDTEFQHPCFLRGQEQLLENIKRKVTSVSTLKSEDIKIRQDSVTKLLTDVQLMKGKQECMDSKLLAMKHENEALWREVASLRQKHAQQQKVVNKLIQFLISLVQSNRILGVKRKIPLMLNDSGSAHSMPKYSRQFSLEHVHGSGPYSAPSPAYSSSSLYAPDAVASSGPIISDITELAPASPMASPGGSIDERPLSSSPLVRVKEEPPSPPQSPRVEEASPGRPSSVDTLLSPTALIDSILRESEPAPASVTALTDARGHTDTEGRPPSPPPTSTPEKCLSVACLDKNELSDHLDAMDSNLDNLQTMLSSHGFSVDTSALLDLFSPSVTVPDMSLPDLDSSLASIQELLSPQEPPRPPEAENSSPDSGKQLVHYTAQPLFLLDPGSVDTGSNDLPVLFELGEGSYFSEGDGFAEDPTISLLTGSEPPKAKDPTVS
# Chain of SPIB (Q01892 whole entry): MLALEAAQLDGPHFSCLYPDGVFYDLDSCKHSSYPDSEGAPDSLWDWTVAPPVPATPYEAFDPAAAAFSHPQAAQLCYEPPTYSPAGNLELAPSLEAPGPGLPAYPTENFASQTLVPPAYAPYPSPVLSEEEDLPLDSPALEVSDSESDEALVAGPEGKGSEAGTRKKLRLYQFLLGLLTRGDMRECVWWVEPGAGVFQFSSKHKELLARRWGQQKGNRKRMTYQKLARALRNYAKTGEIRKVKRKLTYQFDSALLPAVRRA
# Chain of ETV1 (P50549 whole entry): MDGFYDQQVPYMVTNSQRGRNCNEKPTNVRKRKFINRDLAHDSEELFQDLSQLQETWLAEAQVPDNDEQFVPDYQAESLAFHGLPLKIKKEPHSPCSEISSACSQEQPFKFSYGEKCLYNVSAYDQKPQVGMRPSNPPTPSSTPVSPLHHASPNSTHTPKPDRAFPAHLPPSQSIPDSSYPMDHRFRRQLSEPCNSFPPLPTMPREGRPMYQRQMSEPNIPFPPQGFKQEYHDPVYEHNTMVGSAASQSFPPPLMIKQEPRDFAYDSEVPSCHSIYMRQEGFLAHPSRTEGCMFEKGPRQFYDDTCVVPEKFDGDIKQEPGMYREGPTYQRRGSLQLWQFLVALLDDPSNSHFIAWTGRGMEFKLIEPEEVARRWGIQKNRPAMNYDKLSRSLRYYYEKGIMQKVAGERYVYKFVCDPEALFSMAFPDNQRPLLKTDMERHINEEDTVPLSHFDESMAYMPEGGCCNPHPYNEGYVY
# Chain of ELF1 (P32519 whole entry): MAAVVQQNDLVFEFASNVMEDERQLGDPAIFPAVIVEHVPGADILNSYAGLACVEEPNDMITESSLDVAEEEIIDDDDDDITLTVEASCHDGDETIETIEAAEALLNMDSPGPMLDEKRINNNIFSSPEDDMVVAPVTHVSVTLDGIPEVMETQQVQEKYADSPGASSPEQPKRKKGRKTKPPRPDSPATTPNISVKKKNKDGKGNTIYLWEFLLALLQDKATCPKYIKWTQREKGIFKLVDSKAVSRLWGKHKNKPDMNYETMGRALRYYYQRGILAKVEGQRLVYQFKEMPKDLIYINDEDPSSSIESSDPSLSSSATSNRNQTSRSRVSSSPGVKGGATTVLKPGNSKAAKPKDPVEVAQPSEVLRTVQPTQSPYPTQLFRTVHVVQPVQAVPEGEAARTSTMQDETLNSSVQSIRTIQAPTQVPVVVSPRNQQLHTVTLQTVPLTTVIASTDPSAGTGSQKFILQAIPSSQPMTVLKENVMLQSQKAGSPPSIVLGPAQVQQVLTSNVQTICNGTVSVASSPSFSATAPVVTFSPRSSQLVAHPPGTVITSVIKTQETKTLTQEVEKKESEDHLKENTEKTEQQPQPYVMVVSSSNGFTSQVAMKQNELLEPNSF
# Chain of ELF4 (Q99607 whole entry): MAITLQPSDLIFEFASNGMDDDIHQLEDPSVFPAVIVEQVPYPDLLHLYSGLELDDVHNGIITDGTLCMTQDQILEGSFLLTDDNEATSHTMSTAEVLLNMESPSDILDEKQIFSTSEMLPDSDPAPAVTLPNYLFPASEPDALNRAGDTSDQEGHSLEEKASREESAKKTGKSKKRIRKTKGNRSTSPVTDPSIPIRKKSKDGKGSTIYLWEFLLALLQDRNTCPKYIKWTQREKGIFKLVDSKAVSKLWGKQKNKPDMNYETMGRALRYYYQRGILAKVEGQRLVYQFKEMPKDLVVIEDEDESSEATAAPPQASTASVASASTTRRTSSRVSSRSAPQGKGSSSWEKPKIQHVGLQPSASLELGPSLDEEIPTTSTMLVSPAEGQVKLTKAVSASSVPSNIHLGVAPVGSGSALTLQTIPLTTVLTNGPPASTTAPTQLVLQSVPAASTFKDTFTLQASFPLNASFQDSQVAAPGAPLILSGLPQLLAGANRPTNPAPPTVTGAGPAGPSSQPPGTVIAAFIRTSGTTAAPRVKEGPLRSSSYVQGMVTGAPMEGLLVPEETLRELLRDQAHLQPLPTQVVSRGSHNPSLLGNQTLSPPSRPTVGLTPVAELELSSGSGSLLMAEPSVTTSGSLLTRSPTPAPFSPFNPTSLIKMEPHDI
sequence,measurement,setting,value
CCTTTA,binding signal,[1],"1.36 fold enrichment (6-mer frequency, TF over GST control)"
same,binding signal,[2],"1.4 fold enrichment (6-mer frequency, TF over GST control)"
same,binding signal,[3],"1.37 fold enrichment (6-mer frequency, TF over GST control)"
same,binding signal,[4],"1.21 fold enrichment (6-mer frequency, TF over GST control)"
same,binding signal,[5],"1.36 fold enrichment (6-mer frequency, TF over GST control)"
same,binding signal,[6],"1.29 fold enrichment (6-mer frequency, TF over GST control)"
same,binding signal,[7],"1.45 fold enrichment (6-mer frequency, TF over GST control)"
same,binding signal,[8],"1.3 fold enrichment (6-mer frequency, TF over GST control)"
same,binding signal,[9],"1.21 fold enrichment (6-mer frequency, TF over GST control)"
same,binding signal,[10],"1.3 fold enrichment (6-mer frequency, TF over GST control)"
same,binding signal,[11],"1.22 fold enrichment (6-mer frequency, TF over GST control)"
same,binding signal,[12],"1.31 fold enrichment (6-mer frequency, TF over GST control)"
same,binding signal,[13],"1.32 fold enrichment (6-mer frequency, TF over GST control)"
same,binding signal,[14],"1.35 fold enrichment (6-mer frequency, TF over GST control)"
same,binding signal,[15],"1.42 fold enrichment (6-mer frequency, TF over GST control)"
same,binding signal,[16],"1.34 fold enrichment (6-mer frequency, TF over GST control)"
same,binding signal,[17],"1.51 fold enrichment (6-mer frequency, TF over GST control)"
same,binding signal,[18],"1.57 fold enrichment (6-mer frequency, TF over GST control)"
same,binding signal,[19],"1.37 fold enrichment (6-mer frequency, TF over GST control)"
